Screens from PubChem.
This is a sample that favours compounds with a hit; in the whole collection about 19% have one here.
TDP1 cell CPT – qHTS for Inhibitors of human tyrosyl-DNA phosphodiesterase 1 (TDP1): qHTS in cells in presence of CPT. chicken DT40 Tdp1-/-;hTDP1 cells + 20 nM CPT, ATP luminescence, 48 h. Potency, µM (highest dose often 46.2 µM), inactives show top-dose activity change, negative = growth inhibition, most hits filed as inhibitors. hit rate 12% among 420,000; further: potency means the concentration at half of the fitted maximal effect; nearly all actives have a fitted effect of over 55% in size
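Chicken DT40 Tdp1-/- cells stably complemented with human TDP1 were seeded at 400 cells/well in medium containing 20 nM camptothecin, exposed to pin-transferred compounds, and grown at 37 °C for at least 48 hr. Viability was read as ATP luminescence.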
HT1080 IDH1KD tx – qHTS for induction of synthetic lethality in tumor cells producing 2HG: qHTS for the HT-1080-IDH1KD cell line; hit rate 2% among 360,000; HT-1080 IDH1 knockdown viability, ATP luminescence, 48 h; Potency, µM (series often up to 46.1 µM), without a hit: top-dose activity, negative = toxicity, most hits filed as cytotoxic; AID 686971, 2013;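 further: potency means the concentration at half of the fitted maximal effect; 0% = DMSO wells and -100% = cell-free medium wells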
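Viability of IDH1-knockdown HT-1080 fibrosarcoma cells was assessed by CellTiter-Glo after 48 h at 37 °C with titrated compound; concentration-effect curves were classified by fit quality and response size.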
IL-1B inflam inh – qHTS for Inhibitors of Inflammasome Signaling: IL-1-beta AlphaLISA Primary Screen. activity change, % at 57.5 µM. hit rate 4.7% among 360,000. THP-1 LPS/ATP IL-1B secretion, AlphaLISA, 16 h; stronger effect = lower value; in the data active means activity change below about -50%; inconclusive means mostly about -30% to -49%
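THP-1 cells pretreated 1 hr with compounds (up to 57.5 uM final), then stimulated with LPS (250 ng/mL final) plus ATP (1.25 mM final); secreted IL-1B measured by AlphaLISA after 16 hr, decreased signal indicating inhibition.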
HT1080-NT tox – qHTS for induction of synthetic lethality in tumor cells producing 2HG: qHTS for the HT-1080-NT fibrosarcoma cell line; Potency, µM (doses to about 46.1 µM), without a hit: top-dose activity, negative = less viability, most hits filed as cytotoxic; HT-1080-NT fibrosarcoma viability, CellTiter-Glo ATP luminescence, 48 h; hit rate 1.6% among 360,000;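 further: NT is the 2HG producing partner of a matched IDH1 knockdown line; potency means the concentration at half of the fitted maximal effect; 0% = DMSO-treated cells and -100% = media-only wells without cells; nearly all actives have a fitted effect of over 55% in size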
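Luminescent CellTiter-Glo readout after 48 hours of compound exposure at 37 degrees C defined viability of HT-1080-NT cells. Activity was normalized to DMSO wells and cell-free media wells; concentration-response curves were fitted and assigned curve classes.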
ELG1 DNA repair – qHTS screen for small molecules that inhibit ELG1-dependent DNA repair in human embryonic kidney (HEK293T) cells expressing luciferase-tagged ELG1; HEK293T ELG1-luciferase reporter, luminescence, 16 h; DNA damage induced by 5-fluorouridine; Potency, µM (series often up to 46.1 µM), inactives show top-dose activity change, negative = inhibition, most hits filed as inhibitors; AID 504467, 2011; hit rate 2.3% among 330,000; further: potency means the concentration at half of the fitted maximal effect; nearly all actives have a fitted effect of over 55% in size
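Reporter activity after DNA damage by 5-fluorouridine is monitored. Compound-treated cells incubate 16 hr at 37 °C, then ONE-Glo is added for 30 min before luminescence reading.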
DT40 TDP1 no CPT – qHTS for Inhibitors of human tyrosyl-DNA phosphodiesterase 1 (TDP1): qHTS in cells in absence of CPT | Potency, µM (top dose mostly 46.2 µM), inactives show at the highest dose activity change, negative = growth inhibition, hits mostly inhibitors | AID 686978, 2013 | hit rate 15% among 420,000 | DT40 Tdp1-/- hTDP1 cells, no CPT, ATP luminescence, 48 h; further: potency means the concentration at half of the fitted maximal effect; nearly all actives have a fitted effect of over 55% in size
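Camptothecin absent (DMSO only). Human TDP1-complemented DT40 knockout cells, 400 cells/well, 37 °C for minimum 48 hr; ATP measured via CellTiter-Glo, 30 min dark incubation, luminescence.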
* hit, by the source's call; ? = inconclusive; . = not tested or not shown. Unless noted, the call rests on the fitted dose curve; in most records, active means well fitted curve in the direction sought with a large enough effect; inconclusive means small, poorly fitted or top-dose-only effect, or another doubt; inactive means no such curve, though single readings can be large; an effect the other way counts as inactive or inconclusive. Unless noted, on the % scale 0 is the no-effect control and ±100 the full control effect.

SMILES | TDP1 cell CPT | HT1080 IDH1KD tx | IL-1B inflam inh | HT1080-NT tox | ELG1 DNA repair | DT40 TDP1 no CPT
COC(=O)c1ccc(/C(O)=C(\C#N)c2nc3ccccc3s2)cc1 | ? | -15.8% | -77.4* | -1.2% | ? | ?
CS(=O)(=O)c1ccc(-c2csc(C(O)(c3ccccc3)C(F)(F)F)n2)cc1 (configuration not stated) | ? | -0.1% | 0.9 | -6.5% | . | ?
CC(Oc1ccccc1)C(=O)Nc1ccc(S(=O)(=O)N2CCN(C)CC2)cc1 (configuration not stated) | ? | 1.0% | -26.5 | -0.1% | -0.4% | -17.2%
CCCCCC(=O)N1C[C@@H](O)[C@H](n2cc(C3CC3)nn2)C[C@@H]1c1ccc(C)cc1 | -19.7% | 2.5% | 11.1 | 8.7% | . | -27.0%
Cc1cccc(CSc2ncc(Cl)c(C(=O)Nc3sc4c(c3C#N)CCCC4)n2)c1 | 23.1µM* | . | . | . | . | 5.8µM*
O=C1CC(c2ccncc2)c2cc3c(cc2N1)OCCO3 (configuration not stated) | 4.9% | -6.0% | 8.8 | -4.2% | 0.2% | -3.5%
O=C(NCCOc1ccccc1)c1cc(C(=O)NCCOc2ccccc2)cc([N+](=O)[O-])c1 | ? | -17.7% | -11.0 | 0.0% | ? | 18.4µM*
COc1ccc(CNC(=O)CN2C(=O)NC(c3ccccc3)(c3ccccc3)C2=O)cc1 | ? | -21.0% | -17.2 | -14.2% | -16.0% | -29.9%
CCOP(=O)(OCC)C1NC(=O)N(c2ccccc2)C1=O (configuration not stated) | 2.3% | 24.7% | 10.7 | 27.0% | ? | 4.6%
O=C(NC1CCN(Cc2ccccc2)CC1)c1ccc2c(c1)[nH]c(=O)n2Cc1ccc(F)cc1 | ? | -13.2% | -76.9* | 14.6µM* | -9.2% | ?
CCOC(=O)C1=CCN(S(=O)(=O)c2ccccc2Br)C1c1ccc(F)cc1 (configuration not stated) | ? | -17.8% | -15.6 | -19.4% | . | ?
CCN1CCN(CCNC(=O)CCCn2nc(C)c3c(C)n(-c4ccc(C)cc4)nc3c2=O)CC1 | -10.9% | 13.8% | 9.8 | 12.5% | 1.2% | ?
O=C1NC[C@H](CCCCN2C[C@H](Cc3ccc(O)cc3)N(Cc3ccccc3)C(=O)C2=O)N(CC2CCCCC2)C1=O | -6.0% | 2.5% | -0.4 | 0.2% | . | -10.5%
O=[N+]([O-])c1cccnc1N/N=C/c1ccccc1O | ? | ? | 46.7 | ? | ? | 9.2µM*
O=C(CSc1nc2ccccc2n1Cc1ccccc1)NCc1ccccc1 | -24.4% | . | . | . | . | 23.1µM*
COc1ccc(CN2CCN(C)CC2)cc1OCc1ccccc1 | -0.6% | 6.1% | 0.0 | 8.9% | 4.1% | -8.1%
Cc1ccc(S(=O)(=O)NCC2(c3ccccc3)CCN(C)CC2)cc1 | -12.3% | -23.2% | -65.9* | -1.5% | -1.8% | 11.9%
CC(C)(CC(=O)O)CC(=O)N1CCN(c2nc3ccc(Cl)cc3s2)CC1 | -16.5% | 1.0% | 28.4 | -1.0% | 5.1% | 11.3%
COc1ccccc1-c1nnc(C2CCN(S(=O)(=O)c3ccccc3)CC2)o1 | ? | . | . | . | . | 14.6µM*
CCN1CCN(C(=O)c2nn(C)c3c2CS(=O)(=O)c2ccccc2-3)CC1 | 5.2% | ? | 47.5 | ? | ? | 7.5%
